About 79,000 compounds went through this panel and 15% of them were active in at least one assay; those are over-represented in the sample as a whole. A number with no mark means an inactive call. The source made the active and inactive calls. Rule as the data show it: active = growth inhibition above about 70%; inactive = the rest.
Assays:
[1] = NCI Yeast Anticancer Drug Screen. Data for the rad50 strain (AID 155);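 also: 0% = growth of vehicle-only cultures of the same strain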; conditions: S. cerevisiae rad50 strain growth inhibition, stronger effect = higher value
In short: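 Readout: growth inhibition relative to vehicle-treated cultures. Compound exposure was carried out in a genetically defined yeast strain deficient in DNA damage repair.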

[2] = NCI Yeast Anticancer Drug Screen. Data for the mec2-1 strain (AID 157); conditions: S. cerevisiae mec2-1 strain, stronger effect = higher value
In short: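 Compounds were applied to mec2-1 yeast cells. Their growth was then compared with that of vehicle-treated cultures to give growth inhibition.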

[3] = NCI Yeast Anticancer Drug Screen. Data for the sgs1 mgt1 strain (AID 161);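 also: 0% = growth of cultures given vehicle only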; conditions: S. cerevisiae sgs1 mgt1 strain, stronger effect = higher value
In short: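 Percent growth inhibition was derived by comparing compound-exposed mutant yeast with vehicle-exposed cultures. The strain carries alterations in DNA damage repair.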

[4] = NCI Yeast Anticancer Drug Screen. Data for the cln2 rad14 strain (AID 165);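 also: 0% = growth equal to vehicle treated cultures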; conditions: S. cerevisiae cln2 rad14 strain, stronger effect = higher value
In short: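 Strain: cln2 rad14 yeast, altered in cell cycle control and DNA damage repair. Read-out: growth inhibition vs vehicle.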

[5] = NCI Yeast Anticancer Drug Screen. Data for the bub3 strain (AID 167); conditions: S. cerevisiae bub3 mutant strain, stronger effect = higher value
In short: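 Readout: yeast growth inhibition, expressed relative to vehicle-only wells. The test organism is a mutant strain from a panel with lesions in DNA repair or checkpoint genes.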

[6] = NCI Yeast Anticancer Drug Screen. Data for the mlh1 rad18 strain (AID 175); conditions: S. cerevisiae mlh1 rad18 strain growth inhibition, stronger effect = higher value
In short: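 A repair-deficient yeast strain is exposed to test compound, and growth is scored relative to vehicle-treated controls.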

[7] = at 5.0 µM (retest, dose inferred, filed as 0.5)
[8] = at 50.0 µM (retest, dose inferred, filed as 5.0)

## C[C@@H]1CN(CC2COc3ccccc3O2)[C@@H](C)CN1CC1COc2ccccc2O1 (stereo not given in full)
[1]; [7]
  growth inhibition: 63%
[1]; [8]
  growth inhibition: 80% (active)
[1]; at 50.0 µM
  growth inhibition: 86.8% (active)
[2]; [7]
  growth inhibition: 74% (active)
[2]; [8]
  growth inhibition: 86% (active)
[2]; at 50.0 µM
  growth inhibition: 84.3% (active)
[3]; [7]
  growth inhibition: 84% (active)
[3]; [8]
  growth inhibition: 98% (active)
[3]; at 50.0 µM
  growth inhibition: 97.4% (active)
[4]; [7]
  growth inhibition: 52%
[4]; [8]
  growth inhibition: 65%
[4]; at 50.0 µM
  growth inhibition: 92.8% (active)
[5]; [7]
  growth inhibition: 52%
[5]; [8]
  growth inhibition: 77% (active)
[5]; at 50.0 µM
  growth inhibition: 84.7% (active)
[6]; [7]
  growth inhibition: 82% (active)
[6]; [8]
  growth inhibition: 94% (active)
[6]; at 50.0 µM
  growth inhibition: 94.5% (active)

## Clc1ccc(/C=N\Nc2c3ccccc3nc3ccccc23)cc1Cl
[1]; [7]
  growth inhibition: -5%
[1]; [8]
  growth inhibition: 25%
[1]; at 50.0 µM
  growth inhibition: 71% (active)
[2]; [7]
  growth inhibition: 13%
[2]; [8]
  growth inhibition: 21%
[2]; at 50.0 µM
  growth inhibition: 14.6%
[3]; [7]
  growth inhibition: 1%
[3]; [8]
  growth inhibition: 38%
[3]; at 50.0 µM
  growth inhibition: 58.4%
[4]; [7]
  growth inhibition: -3%
[4]; [8]
  growth inhibition: 4%
[4]; at 50.0 µM
  growth inhibition: 11.9%
[5]; [7]
  growth inhibition: 13%
[5]; [8]
  growth inhibition: 44%
[5]; at 50.0 µM
  growth inhibition: 28.1%
[6]; [7]
  growth inhibition: 1%
[6]; [8]
  growth inhibition: 57%
[6]; at 50.0 µM
  growth inhibition: 61.8%

## CCn1c2ccc(N)cc2c2c(N)c(-n3cccc3)ccc21
[1]; [7]
  growth inhibition: 1%
[1]; [8]
  growth inhibition: 61%
[1]; at 50.0 µM
  growth inhibition: 94.5% (active)
[2]; [7]
  growth inhibition: 3%
[2]; [8]
  growth inhibition: 54%
[2]; at 50.0 µM
  growth inhibition: 64.2%
[3]; [7]
  growth inhibition: -7%
[3]; [8]
  growth inhibition: 71% (active)
[3]; at 50.0 µM
  growth inhibition: 97.5% (active)
[4]; [7]
  growth inhibition: -6%
[4]; [8]
  growth inhibition: 50%
[4]; at 50.0 µM
  growth inhibition: 61.9%
[5]; [7]
  growth inhibition: -2%
[5]; [8]
  growth inhibition: 86% (active)
[5]; at 50.0 µM
  growth inhibition: 87.5% (active)
[6]; [7]
  growth inhibition: 4%
[6]; [8]
  growth inhibition: 57%
[6]; at 50.0 µM
  growth inhibition: 91.5% (active)

## C=CCc1ccc(OC(=O)CCl)c(OC)c1
[1]; [7]
  growth inhibition: 1%
[1]; [8]
  growth inhibition: 23%
[1]; at 50.0 µM
  growth inhibition: 64.8%
[2]; [7]
  growth inhibition: 1%
[2]; [8]
  growth inhibition: 9%
[2]; at 50.0 µM
  growth inhibition: 27.8%
[3]; [7]
  growth inhibition: -1%
[3]; [8]
  growth inhibition: 5%
[3]; at 50.0 µM
  growth inhibition: 12.6%
[4]; [7]
  growth inhibition: 2%
[4]; [8]
  growth inhibition: 8%
[4]; at 50.0 µM
  growth inhibition: 28.8%
[5]; [7]
  growth inhibition: -2%
[5]; [8]
  growth inhibition: 3%
[5]; at 50.0 µM
  growth inhibition: 18.6%
[6]; [7]
  growth inhibition: 0%
[6]; [8]
  growth inhibition: 26%
[6]; at 50.0 µM
  growth inhibition: 81.7% (active)

## CC(NC(=O)OC(C)(C)C)C(=O)NC(Cc1ccccc1)C(=O)NCC(=O)Oc1c(Cl)c(Cl)c(Cl)c(Cl)c1Cl (stereo not given)
[1]; [7]
  growth inhibition: 30%
[1]; [8]
  growth inhibition: 66%
[1]; at 50.0 µM
  growth inhibition: 65.4%
[2]; [7]
  growth inhibition: 27%
[2]; [8]
  growth inhibition: 45%
[2]; at 50.0 µM
  growth inhibition: 71.5% (active)
[3]; [7]
  growth inhibition: 41%
[3]; [8]
  growth inhibition: 72% (active)
[3]; at 50.0 µM
  growth inhibition: 77% (active)
[4]; [7]
  growth inhibition: 27%
[4]; [8]
  growth inhibition: 55%
[4]; at 50.0 µM
  growth inhibition: 46.5%
[5]; [7]
  growth inhibition: 35%
[5]; [8]
  growth inhibition: 61%
[5]; at 50.0 µM
  growth inhibition: 56.5%
[6]; [7]
  growth inhibition: 68%
[6]; [8]
  growth inhibition: 79% (active)
[6]; at 50.0 µM
  growth inhibition: 73.4% (active)

— PubChem BioAssay (NCI)
